Measurements taken from PubChem BioAssay (NCI).
Compounds without any hit were thinned out: in the full panel of roughly 79,000, 15% have a hit. Active and inactive are the calls of the source. Rule as the data show it: active = growth inhibition above about 70%; inactive = the rest.

Tests used:
[1] = NCI Yeast Anticancer Drug Screen. Data for the rad52 strain (AID 147);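 also: 0% = growth of vehicle-treated control cultures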; details: S. cerevisiae rad52 mutant growth inhibition, hits give high values
Method in brief: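 Measured: yeast growth inhibition. System: strain with a defined DNA damage repair alteration. Reference: vehicle-treated control cultures.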

[2] = NCI Yeast Anticancer Drug Screen. Data for the wt1 strain (AID 149);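 also: 0% = growth of vehicle-treated wt1 cultures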; details: S. cerevisiae wt1 strain (SPY 50644) growth inhibition, hits give high values
Method in brief: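 Growth inhibition read against vehicle controls after compound exposure of the wt1 yeast strain.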

[3] = NCI Yeast Anticancer Drug Screen. Data for the rad50EPP+ strain (AID 151);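 also: 0% = growth of vehicle-treated control cultures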; details: S. cerevisiae rad50 mutant strain, hits give high values
Method in brief: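 One strain with a rad50 alteration (rad50EPP+) was compound-treated, its growth then compared to that of vehicle controls.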

[4] = NCI Yeast Anticancer Drug Screen. Data for the mgt1 strain (AID 153); details: S. cerevisiae mgt1 mutant growth inhibition, hits give high values
Method in brief: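 After exposure of the mgt1 yeast mutant to compound, growth was measured and reported as inhibition compared with vehicle controls.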

[5] = NCI Yeast Anticancer Drug Screen. Data for the rad50 strain (AID 155);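 also: 0% = growth of vehicle-only cultures of the same strain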; details: S. cerevisiae rad50 strain growth inhibition, hits give high values
Method in brief: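 Readout: growth inhibition relative to vehicle-treated cultures. Compound exposure was carried out in a genetically defined yeast strain deficient in DNA damage repair.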

[6] = NCI Yeast Anticancer Drug Screen. Data for the mec2-1 strain (AID 157); details: S. cerevisiae mec2-1 strain, hits give high values
Method in brief: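 Test agents were screened against the mec2-1 yeast strain, with defined DNA repair or cell cycle alteration. Growth was scored as inhibition against vehicle-only controls.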

[7] = NCI Yeast Anticancer Drug Screen. Data for the rad14 strain (AID 159);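 also: 0% = growth of vehicle-treated control cultures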; details: S. cerevisiae rad14 strain growth inhibition, hits give high values
Method in brief: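 Growth inhibition vs vehicle controls; genetically altered yeast strain (DNA damage repair defect) treated with test compounds.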

[8] = NCI Yeast Anticancer Drug Screen. Data for the sgs1 mgt1 strain (AID 161);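 also: 0% = growth of cultures given vehicle only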; details: S. cerevisiae sgs1 mgt1 strain, hits give high values
Method in brief: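 Genetically altered yeast, compound exposure, growth inhibition relative to vehicle.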

[9] = NCI Yeast Anticancer Drug Screen. Data for the CLN2oe strain (AID 163);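 also: 0% = growth of vehicle-only control cultures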; details: S. cerevisiae CLN2oe strain, hits give high values
Method in brief: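 Here, growth inhibition in a cell-cycle-altered yeast strain after compound exposure was quantified against vehicle control growth.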

[10] = NCI Yeast Anticancer Drug Screen. Data for the cln2 rad14 strain (AID 165);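 also: 0% = growth equal to vehicle treated cultures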; details: S. cerevisiae cln2 rad14 strain, hits give high values
Method in brief: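 Growth of compound-exposed yeast (cln2 rad14 genotype) measured and expressed as inhibition relative to vehicle.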

[11] = NCI Yeast Anticancer Drug Screen. Data for the bub3 strain (AID 167); details: S. cerevisiae bub3 mutant strain, hits give high values
Method in brief: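 Readout: yeast growth inhibition, expressed relative to vehicle-only wells. The test organism is a mutant strain from a panel with lesions in DNA repair or checkpoint genes.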

[12] = NCI Yeast Anticancer Drug Screen. Data for the wt2 strain (AID 169);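 also: 0% = growth of vehicle-treated yeast cultures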; details: S. cerevisiae wt2 strain growth inhibition, hits give high values
Method in brief: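 Genetically defined yeast strains from a DNA-repair/cell-cycle panel were used. Compound-exposed yeast growth was measured, and the inhibition was calculated relative to vehicle treatment.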

[13] = NCI Yeast Anticancer Drug Screen. Data for the mlh1 strain (AID 171);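 also: 0% = growth of vehicle-treated control cultures of the same strain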; details: S. cerevisiae mlh1 strain growth inhibition, hits give high values
Method in brief: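 Here the genetically defined yeast mutant is grown with each compound, and the extent to which its growth falls below that of vehicle-exposed cells is reported.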

[14] = NCI Yeast Anticancer Drug Screen. Data for the sgs1 strain (AID 173);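 also: 0% = growth of vehicle-only control cultures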; details: S. cerevisiae sgs1 mutant, hits give high values
Method in brief: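 Relative growth inhibition, referenced to vehicle, was determined in a yeast strain with a defined alteration affecting DNA damage repair or cell cycle control after compound exposure.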

[15] = NCI Yeast Anticancer Drug Screen. Data for the mlh1 rad18 strain (AID 175); details: S. cerevisiae mlh1 rad18 strain growth inhibition, hits give high values
Method in brief: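 In this whole-cell yeast screen, a strain with altered DNA damage repair is challenged with compound, and its growth is measured against matched vehicle-treated controls.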

[16] = NCI Yeast Anticancer Drug Screen. Data for the rad18 strain (AID 177); details: S. cerevisiae rad18 mutant growth inhibition, hits give high values
Method in brief: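 Screen uses a yeast strain with a defined lesion in DNA damage repair; compound effect is read as loss of growth compared to untreated vehicle cultures.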

[17] = at 5.0 µM (retest, dose inferred, filed as 0.5)
[18] = at 50.0 µM (retest, dose inferred, filed as 5.0)

Measured: growth inhibition

CCOC(=O)c1cnc2c(C(F)(F)F)cccc2c1N=[N+]=[N-]
active: [1]; at 100.0 µM 95% | [2]; at 100.0 µM 87% | [3]; at 33.0 µM 86% | [3]; at 100.0 µM 97% | [4]; at 100.0 µM 93% | [5]; at 100.0 µM 95% | [6]; at 100.0 µM 89% | [7]; at 100.0 µM 98% | [9]; at 100.0 µM 73% | [10]; at 50.0 µM 84.7% | [11]; [18] 91% | [11]; at 100.0 µM 92% | [12]; at 100.0 µM 99% | [13]; at 100.0 µM 98% | [14]; at 100.0 µM 97% | [15]; at 50.0 µM 94.8% | [16]; at 100.0 µM 94%
inactive: [1]; at 1.2 µM 3% | [1]; at 3.7 µM 2% | [1]; at 11.0 µM 2% | [1]; at 33.0 µM 42% | [2]; at 1.2 µM 10% | [2]; at 3.7 µM 1% | [2]; at 11.0 µM 1% | [2]; at 33.0 µM 37% | [3]; at 1.2 µM 4% | [3]; at 3.7 µM 0% | [3]; at 11.0 µM -5% | [4]; at 1.2 µM 0% | [4]; at 3.7 µM -2% | [4]; at 11.0 µM 1% | [4]; at 33.0 µM 52% | [5]; at 1.2 µM -6% | [5]; at 3.7 µM -17% | [5]; [17] 15% | [5]; at 11.0 µM 20% | [5]; at 33.0 µM 42% | [5]; [18] 8% | [5]; at 50.0 µM 29.4% | [6]; at 1.2 µM -3% | [6]; at 3.7 µM -4% | [6]; [17] 2% | [6]; at 11.0 µM -4% | [6]; at 33.0 µM 25% | [6]; [18] -5% | [6]; at 50.0 µM 17.6% | [7]; at 1.2 µM 3% | [7]; at 3.7 µM 4% | [7]; at 11.0 µM 3% | [7]; at 33.0 µM 52% | [8]; [17] 5% | [8]; [18] 31% | [8]; at 50.0 µM 0.9% | [9]; at 1.2 µM -1% | [9]; at 3.7 µM -1% | [9]; at 11.0 µM -2% | [9]; at 33.0 µM 21% | [10]; [17] 45% | [10]; [18] 24% | [11]; at 1.2 µM -2% | [11]; at 3.7 µM -3% | [11]; [17] -3% | [11]; at 11.0 µM -4% | [11]; at 33.0 µM 20% | [11]; at 50.0 µM 67.3% | [12]; at 1.2 µM -1% | [12]; at 3.7 µM 1% | [12]; at 11.0 µM 2% | [12]; at 33.0 µM 68% | [13]; at 1.2 µM -1% | [13]; at 3.7 µM 0% | [13]; at 11.0 µM -1% | [13]; at 33.0 µM 56% | [14]; at 1.2 µM 1% | [14]; at 3.7 µM -2% | [14]; at 11.0 µM -7% | [14]; at 33.0 µM 67% | [15]; [17] 1% | [15]; [18] 21% | [16]; at 1.2 µM -5% | [16]; at 3.7 µM -8% | [16]; at 11.0 µM -10% | [16]; at 33.0 µM 40%

O=[N+]([O-])CC(SCc1ccccc1)c1ccc2c(c1)OCO2 (stereo unspecified)
inactive: [1]; at 1.2 µM 39% | [1]; at 3.7 µM 34% | [2]; at 1.2 µM 23% | [2]; at 3.7 µM 36% | [3]; at 1.2 µM 44% | [4]; at 1.2 µM 9% | [4]; at 3.7 µM 3% | [4]; at 11.0 µM 47% | [5]; at 1.2 µM 41% | [5]; at 3.7 µM 69% | [5]; [17] 30% | [6]; at 1.2 µM -2% | [6]; at 3.7 µM 42% | [6]; [17] 26% | [7]; at 1.2 µM -2% | [7]; at 3.7 µM 36% | [8]; [17] -4% | [8]; [18] 46% | [9]; at 1.2 µM 3% | [9]; at 3.7 µM 5% | [9]; at 11.0 µM 42% | [10]; [17] 15% | [11]; at 1.2 µM -28% | [11]; at 3.7 µM 13% | [12]; at 1.2 µM 1% | [12]; at 3.7 µM 8% | [12]; at 11.0 µM 47% | [13]; at 1.2 µM 17% | [13]; at 3.7 µM 48% | [14]; at 1.2 µM 30% | [14]; at 3.7 µM 54%
active: [1]; at 11.0 µM 92% | [1]; at 33.0 µM 99% | [1]; at 100.0 µM 97% | [2]; at 11.0 µM 70% | [2]; at 33.0 µM 98% | [2]; at 100.0 µM 98% | [3]; at 3.7 µM 91% | [3]; at 11.0 µM 97% | [3]; at 33.0 µM 98% | [3]; at 100.0 µM 98% | [4]; at 33.0 µM 97% | [4]; at 100.0 µM 97% | [5]; at 11.0 µM 94% | [5]; at 33.0 µM 98% | [5]; [18] 97% | [5]; at 50.0 µM 90% | [5]; at 100.0 µM 98% | [6]; at 11.0 µM 76% | [6]; at 33.0 µM 98% | [6]; [18] 98% | [6]; at 50.0 µM 91.7% | [6]; at 100.0 µM 98% | [7]; at 11.0 µM 71% | [7]; at 33.0 µM 97% | [7]; at 100.0 µM 97% | [8]; at 50.0 µM 92.7% | [9]; at 33.0 µM 97% | [9]; at 100.0 µM 97% | [10]; [18] 97% | [10]; at 50.0 µM 90.2% | [11]; [17] 89% | [11]; at 11.0 µM 91% | [11]; at 33.0 µM 97% | [11]; [18] 96% | [11]; at 50.0 µM 92.2% | [11]; at 100.0 µM 97% | [12]; at 33.0 µM 97% | [12]; at 100.0 µM 97% | [13]; at 11.0 µM 94% | [13]; at 33.0 µM 98% | [13]; at 100.0 µM 97% | [14]; at 11.0 µM 97% | [14]; at 33.0 µM 100% | [14]; at 100.0 µM 99% | [15]; [17] 73% | [15]; [18] 97% | [15]; at 50.0 µM 89.2%
